Inconclusive results are not listed. The source made the active and inactive calls. Calls follow the shape of the full dose curve.
Key:
[1] = biological target: Acetylcholinesterase (Homo sapiens) (UniProt P22303); test: Acetylcholinesterase (AChE) small molecule antagonists: colormetric cell-based qHTS assay (AID 1347395); also: nearly all actives have a fitted effect of over 30% in size
How it was run: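 SH-SY5Y cells; cpd 30 min 37 C; + DTNB/acetylthiocholine, 90 min 37 C; colorimetric thiocholine read; qHTS.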

[2] = biological target: Acetylcholinesterase (Homo sapiens) (UniProt P22303); test: Acetylcholinesterase (AChE) small molecule antagonists: enzyme-based qHTS assay (AID 1347397); settings: Potency: AChE enzyme activity inhibition; outcome: AChE enzyme activity inhibition; also: nearly all actives have a fitted effect of over 55% in size
How it was run: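 Recombinant human AChE (50 mU/mL) preincubated with compound 30 min at room temperature; acetylthiocholine plus DTNB then added, and thiocholine formation read colorimetrically after 10 min at room temperature. DMSO served as vehicle control.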

[3] = biological target: Acetylcholinesterase (Homo sapiens) (UniProt P22303); test: Acetylcholinesterase (AChE) small molecule antagonists: fluorescence cell-based qHTS assay (AID 1347398); settings: Potency: AChE activity; outcome: AChE activity; also: nearly all actives have a fitted effect of over 50% in size
How it was run: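 SH-SY5Y cells (2000/well), attached overnight, incubated with compound 30 min at 37 C. Acetylthiocholine plus Thiolite Green then added for 40 min at room temperature. Thiocholine fluorescence (Ex/Em 490/520 nm) reports cellular AChE activity.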

[4] = biological target: Acetylcholinesterase (Homo sapiens) (UniProt P22303); test: Acetylcholinesterase (AChE) small molecule antagonists: enzyme-based qHTS assay with human liver microsomes (AID 1347399); settings: Potency: qHTS inhibition; outcome: qHTS inhibition; also: nearly all actives have a fitted effect of over 60% in size
How it was run: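 Recombinant human AChE (50 mU/mL in the enzyme mix) and human liver microsomes (0.25 mg/mL final) were preincubated with compound and NADPH (0.25 mg/mL final) for 30 min at 37 C. Acetylthiocholine/DTNB was then added; thiocholine was read colorimetrically after 10 min at room temperature.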
% is scaled to controls: 0 for no effect and ±100 for the full control effect.

Sequence of Acetylcholinesterase (Homo sapiens) (P22303 whole entry, looked up): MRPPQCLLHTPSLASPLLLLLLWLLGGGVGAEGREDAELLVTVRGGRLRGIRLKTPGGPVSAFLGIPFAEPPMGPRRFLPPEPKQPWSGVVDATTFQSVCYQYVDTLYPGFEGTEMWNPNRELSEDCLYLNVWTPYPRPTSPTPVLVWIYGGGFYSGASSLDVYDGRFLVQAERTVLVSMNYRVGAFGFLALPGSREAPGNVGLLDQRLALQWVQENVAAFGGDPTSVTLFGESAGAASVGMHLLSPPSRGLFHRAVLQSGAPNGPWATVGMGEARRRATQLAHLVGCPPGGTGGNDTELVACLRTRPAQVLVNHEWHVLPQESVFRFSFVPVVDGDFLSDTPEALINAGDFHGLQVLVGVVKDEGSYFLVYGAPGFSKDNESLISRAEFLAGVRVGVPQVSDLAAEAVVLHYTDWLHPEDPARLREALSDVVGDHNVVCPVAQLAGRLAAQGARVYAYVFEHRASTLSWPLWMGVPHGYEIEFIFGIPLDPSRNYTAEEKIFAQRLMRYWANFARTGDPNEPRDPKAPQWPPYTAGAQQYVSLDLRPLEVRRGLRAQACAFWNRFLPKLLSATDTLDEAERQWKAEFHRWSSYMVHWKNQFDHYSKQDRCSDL

CCCCN1C[C@H](O)[C@@H](O)[C@H](O)[C@H]1CO
inactive: Potency [1] | Potency [2] | Potency [3] | Potency [4]

OC[C@@H](O)[C@@H](O)[C@H](O)[C@@H](O)CO
inactive: Potency [1] | Potency [2] | Potency [3] | Potency [4]

O=C(O)c1cn(C2CC2)c2cc(Cl)c(F)cc2c1=O
inactive: Potency [1] | Potency [2] | Potency [3] | Potency [4]

Cc1cccc(C)c1OCC(C)N (stereo unspecified)
inactive: outcome [1] | outcome [2] | outcome [3] | outcome [4]

O=C(OCC1(COC(=O)c2cccnc2)CCCC(COC(=O)c2cccnc2)(COC(=O)c2cccnc2)C1O)c1cccnc1
inactive: Potency [1] | Potency [2] | Potency [3] | Potency [4]

Cc1cc(NC(=O)C(=O)O)cc(C)c1Oc1ccc(O)c2c1CCC2
inactive: Potency [1] | Potency [2] | Potency [3] | Potency [4]

Cc1cn([C@H]2C[C@H](N=[N+]=[N-])[C@@H](CO)O2)c(=O)[nH]c1=O
inactive: Potency [1] | Potency [2] | Potency [3] | Potency [4]

NNCCc1ccccc1
inactive: Potency [1] | Potency [2] | Potency [3] | Potency [4]

CN1Cc2cc(C(=O)N3CCC(C4CCNCC4)CC3)ccc2N[C@@H](CC(=O)O)C1=O
inactive: Potency [1] | Potency [2] | Potency [3] | Potency [4]

Oc1ccc(Cc2ccccc2O)cc1
inactive: Potency [1] | Potency [2] | Potency [3] | Potency [4]

Cn1c(=O)c2c(ncn2CC2OCCO2)n(C)c1=O
inactive: Potency [1] | Potency [2] | Potency [3] | Potency [4]

FC(F)(F)C(F)(F)C(F)(F)C(F)(F)CCI
inactive: Potency [1] | Potency [2] | Potency [3] | Potency [4]

CCCCCCCCCCCCCCCCCCN(C)C
inactive: Potency [1] | Potency [2] | Potency [3] | Potency [4]

CCC(C)C1N=C(C)C(C)S1 (stereo unspecified)
inactive: Potency [1] | Potency [2] | Potency [3] | Potency [4]

O=[N+]([O-])C(CO)(CO)CO
inactive: Potency [1] | Potency [2] | Potency [3] | Potency [4]

NCCCOCCOCCOCCCN
inactive: Potency [1] | Potency [2] | Potency [3] | Potency [4]

COc1ccc(C(C)=O)cc1
inactive: Potency [1] | Potency [2] | Potency [3] | Potency [4]

COc1ccccc1OCC1CNC(=O)O1 (stereo unspecified)
inactive: Potency [1] | Potency [2] | Potency [3] | Potency [4]

c1ccc2c(c1)-c1cccc3c1c-2cc1ccccc13
inactive: Potency [1] | Potency [2] | Potency [3] | Potency [4]

CCN(CC)CCN
inactive: Potency [1] | Potency [2] | Potency [3] | Potency [4]

O=C(O)c1cc(O)c2c(c1)C(=O)c1cccc(O)c1C2=O
inactive: Potency [1] | Potency [2] | Potency [3] | Potency [4]

CCCCC(CC)COC(=O)COc1cc(Cl)c(Cl)cc1Cl (stereo unspecified)
inactive: Potency [1] | Potency [2] | Potency [3] | Potency [4]

CCCCCC(N)=O
inactive: Potency [1] | Potency [2] | Potency [3] | Potency [4]

CC(C)CCOCCC(C)C
inactive: Potency [1] | Potency [2] | Potency [3] | Potency [4]

CNC(=S)NN
inactive: Potency [1] | Potency [2] | Potency [3] | Potency [4]

COCN(COC)c1nc(N(COC)COC)nc(N(COC)COC)n1
inactive: Potency [1] | Potency [2] | Potency [3] | Potency [4]

CCCC[O][Al]([O]CCCC)[O]CCCC
inactive: Potency [1] | Potency [2] | Potency [3] | Potency [4]

O=S(=O)(O)C(F)(F)F
inactive: Potency [1] | Potency [2] | Potency [3] | Potency [4]

CC1C(C)(C)C2=C(C(=O)CCC2)C1(C)C (stereo unspecified)
inactive: Potency [1] | Potency [2] | Potency [3] | Potency [4]

CC1=CC(=C(c2ccc(N)cc2)c2ccc(N)cc2)C=CC1=N
inactive: activity, negative = inhibition [1] 0.517% [at 10.5 µM] | activity change, negative = inhibition [2] 0.534% [at 10.5 µM] | activity change, negative = inhibition [3] -4.07% [at 10.5 µM] | activity change, negative = inhibition [4] 0.485% [at 10.5 µM]

C=CC(=O)N1CCOCC1
inactive: Potency [1] | Potency [2] | Potency [3] | Potency [4]

CC(C)C(=O)c1ccccc1
inactive: Potency [1] | Potency [2] | Potency [3] | Potency [4]

CCCOCCC
inactive: Potency [1] | Potency [2] | Potency [3] | Potency [4]

O=c1cc[nH]cc1
inactive: Potency [1] | Potency [2] | Potency [3] | Potency [4]

CC1(C)Cc2cccc(N)c2O1
inactive: Potency [1] | Potency [2] | Potency [3] | Potency [4]

COc1ccc(NC(C)=O)cc1
inactive: Potency [1] | Potency [2] | Potency [3] | Potency [4]

COc1cc(C(=S)N2CCOCC2)ccc1O
inactive: Potency [1] | Potency [2] | Potency [3] | Potency [4]

[Cl][Bi]([Cl])([c]1ccccc1)([c]1ccccc1)[c]1ccccc1
inactive: Potency [1] | Potency [2] | Potency [3] | Potency [4]

CCCCCCC/C=C/C=O
inactive: Potency [1] | Potency [2] | Potency [3] | Potency [4]

O=c1[nH]c2ccccc2c(=O)n1CCCl
inactive: Potency [1] | Potency [2] | Potency [3] | Potency [4]

O=C(c1ccc(O)cc1)c1ccc(Cl)cc1
inactive: Potency [1] | Potency [2] | Potency [3] | Potency [4]

NNc1nnc(NN)c2ccccc12
inactive: Potency [1] | Potency [2] | Potency [3] | Potency [4]

c1cc2ccc3ccc4ccc5cccc6c(c1)c2c3c4c56
inactive: activity, negative = inhibition [1] 3.35% [at 4.07 µM] | activity change, negative = inhibition [2] 0.28% [at 4.07 µM] | activity change, negative = inhibition [3] 9.19% [at 3.98 µM] | activity change, negative = inhibition [4] 0.324% [at 4.07 µM]

CC(C)=CC=O
inactive: Potency [1] | Potency [2] | Potency [3] | Potency [4]

CC1(C)O[C@@H]2C[C@H]3[C@@H]4C[C@H](F)C5=CC(=O)C=C[C@]5(C)[C@H]4[C@@H](O)C[C@]3(C)[C@]2(C(=O)CO)O1
inactive: Potency [1] | Potency [2] | Potency [3] | Potency [4]

COCCOCCOCCO
inactive: Potency [1] | Potency [2] | Potency [3] | Potency [4]

COc1ccc2cc1Oc1cc3c(cc1OC)CC[N+](C)(C)[C@H]3Cc1ccc(cc1)Oc1c(OC)c(OC)cc3c1[C@@H](C2)[N+](C)(C)CC3
inactive: Potency [1] | Potency [2] | Potency [3] | Potency [4]

CCCCOC(=O)CO
inactive: Potency [1] | Potency [2] | Potency [3] | Potency [4]

COCC(C)O (stereo unspecified)
inactive: Potency [1] | Potency [2] | Potency [3] | Potency [4]

CC(C)(N)C#N
inactive: Potency [1] | Potency [2] | Potency [3] | Potency [4]

CCN(CC)CCOC(=O)C(c1ccccc1)C1CCCCC1 (stereo unspecified)
inactive: Potency [1] | Potency [2] | Potency [3] | Potency [4]

N[C@H]1CN(c2c(F)cc3c(=O)c(C(=O)O)cn(C4C[C@H]4F)c3c2Cl)CC12CC2 (stereo partly specified)
inactive: Potency [1] | Potency [2] | Potency [3] | Potency [4]

O=C(O)Cc1ccc2c(c1)C(=O)c1ccccc1CO2
inactive: Potency [1] | Potency [2] | Potency [3] | Potency [4]

S=c1nc[nH]c2nc[nH]c12
inactive: Potency [1] | Potency [2] | Potency [3] | Potency [4]

Cc1ccccc1CCO
inactive: Potency [1] | Potency [2] | Potency [3] | Potency [4]

CCOC(=O)C(C)Oc1ccc(Oc2cnc3cc(Cl)ccc3n2)cc1 (stereo unspecified)
inactive: Potency [1] | Potency [2] | Potency [3] | Potency [4]

NS(=O)(=O)c1cc(C(=O)O)cc(N2CCCC2)c1Oc1ccccc1
inactive: Potency [1] | Potency [2] | Potency [3] | Potency [4]

CCC(C)(CCCC(C)C)OC(C)=O (stereo unspecified)
inactive: Potency [1] | Potency [2] | Potency [3] | Potency [4]

COc1nccnc1CC(C)C
inactive: Potency [1] | Potency [2] | Potency [3] | Potency [4]
